Consider 40 compounds from PubChem BioAssay.

Active and inactive are the calls of the source.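 The calls were made as follows, unless noted: active = viability loss from added drug above about 55%, and viability with drug at most 40%, in both replicates (limit read from the data, passing the limit was not always enough); inconclusive = both conditions met in only one replicate; inactive = neither replicate meets both conditions.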

A short description of the first test: growth inhibitors of H69AR lung tumor, primary screen, human, duplicate replicates (AID 580;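 active = viability at or under a set limit in both replicates, limit being median viability minus 3 SD, cut at about 48% in these data, passing the limit was not always enough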;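 also: 100% = mean luminescence of untreated wells and 0% = no signal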). To be noted: H69AR lung tumor cells viability, ATP luminescence, 72 h; at 10 µM; active compounds read low.
For `Cn1c2c(c(=O)[nH]c1=O)C(NC(=O)c1ccco1)(C(F)(F)F)C(=O)N2` (stereo not given), the viability is 96.5% (inactive).
In the case of `c1ccc(CSCc2cn3ccsc3n2)cc1`, the viability was 99.1% (inactive).
For `CCCn1c(SCC(=O)Nc2cc(C)on2)nc2c1c(=O)n(C)c(=O)n2C`, the viability is 100% (inactive).
Take `CCN(CC)C(=O)C1CCC(CNS(=O)(=O)c2cccc3cccnc23)CC1` (stereo not given): the viability is 99.2% (inactive).
Regarding `CC(C)OC(=O)CSc1nnnn1-c1ccc2c(c1)OCCO2`, the viability was 88.6% (inactive).
With `Cc1ccc(OCC(=O)N2CCN(C(=O)CCC3CCCC3)CC2)cc1`, the viability was 86.6% (inactive).
For `CC1(C)CC(=O)C(C=Nc2ccncc2)=C(O)C1`, the viability is 106% (inactive).
Turning to `CCCCN(CC)S(=O)(=O)N1CCC(C(=O)NCc2ccc(F)cc2)CC1`, the viability is 101% (inactive).
As for `CCOC(=O)C1(C(=O)OCC)C(c2ccccc2)CC(O)N1C(C)=O` (stereo not given), the viability is 86.2% (inactive).
For the compound `CCOc1ccccc1N(C(=O)c1ccco1)C(C(=O)NC1CCCC1)c1cccnc1` (stereo not given), the viability was 90.5% (inactive).
With `Cc1ccc(CNC(=O)C2CC(=O)OC23CCCC3)c(C)c1` (stereo not given), the viability is 106% (inactive).
Regarding `Cc1ccc(-c2nnc(-c3ccc(Br)cc3)o2)o1`, the viability is 86.1% (inactive).
The same measure, in the same setting: the value for `COC(=O)CSc1nc2sc3c(c2c(=O)n1C1CCCCC1)CCN(C)C3` was 95% (inactive).
Take `CCOC(=O)Cc1csc(NC(=O)CSc2nnc(C(C)C)n2CC)n1`: the viability is 89.8% (inactive).
On the same count and under the same terms, in the case of `CCOC(=O)Cn1nnnc1CN(Cc1ccc(OC)cc1)Cc1cc2cc(C)cc(C)c2[nH]c1=O` it was 89.4% (inactive).
As for `CC(=O)CCc1ccc(OCCCCn2cncn2)cc1`, the viability is 92.9% (inactive).
For the compound `COc1ccc(CC(=O)OCn2nnc3ccccc3c2=O)cc1`, the viability was 98% (inactive).
As for `CC(=O)Nc1sc2c(c1C#N)CCCCC2`, the viability was 95.6% (inactive).
`Cc1ccccc1-c1nc(CS(=O)(=O)CC(=O)N(C)C2CCCCC2)c(C)o1`: the viability was 92.7% (inactive).
Still for that read-out and setting: the value for `COCCn1c(CN(Cc2ccccc2)Cc2ccccc2)nc2c1c(=O)n(C)c(=O)n2C` was 81.2% (inactive); that for `Cn1c(SCc2ccccc2)nnc1C1CCCNC1` (stereo not given) was 90.8% (inactive); that for `COc1cccc(N(C(=O)c2ccco2)C(C(=O)NC2CCCC2)c2ccc(N(C)C)cc2)c1` (stereo not given) was 91.8% (inactive).
Turning to `O=C(CCSc1ccccc1)Nc1ccc(S(=O)(=O)N2CCOCC2)cc1`, the viability was 104% (inactive).
Regarding `Cc1cc(Nc2ccccc2F)n2ncnc2n1`, the viability is 97.1% (inactive).
`CCOP(=O)(c1ccc(N(C)C)cc1)C(O)c1c(Cl)cccc1Cl` (stereo not given): the viability was 90.1% (inactive).
Same read-out and setting: in the case of `CCN1CCN(c2c(Cl)cccc2NC(=O)c2ccc3c(c2)OCCO3)CC1` it was 81.7% (inactive); in that of `CC1CN(c2nc3ccccc3nc2C(C#N)C(=O)OC2CCCCC2)CC(C)O1` (stereo not given), 96.1% (inactive); in that of `CCOc1cc(NC(=O)c2ccccn2)c(OCC)cc1NC(=O)CC(C)C`, 89% (inactive).
Consider `C(#Cc1ccccc1)Cn1nnc2ccccc21`, for which the viability is 83.1% (inactive).
As to `Cn1cccc1Cc1nnc(SCC(N)=O)n1-c1ccc(F)cc1`, the viability is 99.8% (inactive).
Still for that read-out and setting: in the case of `Cn1c(=O)c2c(-c3ccncc3)c3c(nc2n(C)c1=O)-c1ccccc1C3=O` it was 95% (inactive).
For the compound `CCCCOC(=O)CSc1nc2c(cc1C#N)C(=O)CC(C)(C)C2`, the viability is 78.8% (inactive).
In the case of `COCCN(C(=O)CNC(=O)c1ccco1)C(C(=O)NC1CCCCC1)c1cccc(OC)c1` (stereo not given), the viability is 102% (inactive).
On the same count and under the same terms, in the case of `CCCCCn1c2nc3ccccc3nc2c2c(=O)n(CC(C)C)cnc21` it was 87.3% (inactive).
`CCOC(=O)c1sc2nc(SCC#N)n(CCCN3CCCC3=O)c(=O)c2c1C`: the viability was 75.8% (inactive).
On the same count and under the same terms, in the case of `COc1ccc(N2C(=O)C3C4C=CC(C4)C3C2=O)nn1` (stereo not given) it was 99.2% (inactive); in that of `Clc1cccc(-c2nn3c(Cn4cnc5ccccc54)nnc3s2)c1`, 94.9% (inactive); in that of `O=C(O)C1CCCN1c1ncnc2c1oc1ccccc12` (stereo not given), 92.3% (inactive).
For `O=C(NCCSCc1ccco1)Nc1cccc(Cl)c1`, the viability was 86.3% (inactive).
With `CCSc1nc2c(c(=O)n(C)c(=O)n2C)n1Cc1ccc(Cl)cc1`, the viability is 83% (inactive).

A short description of a further test: reversal of MRP1-mediated doxorubicin resistance, pilot screen, H69AR cells, doxorubicin co-treatment (AID 601). To be noted: H69AR cells + 2 uM doxorubicin, CellTiter-Glo, 72 h; at 10 µM; active compounds read high.
As for `Cn1c2c(c(=O)[nH]c1=O)C(NC(=O)c1ccco1)(C(F)(F)F)C(=O)N2` (stereo not given), the differential viability (reversal) was 4.25% (inactive).
As for `c1ccc(CSCc2cn3ccsc3n2)cc1`, the differential viability (reversal) is 14.5% (inactive).
Same read-out and setting: the value for `CCCn1c(SCC(=O)Nc2cc(C)on2)nc2c1c(=O)n(C)c(=O)n2C` was 15.7% (inactive); that for `CCN(CC)C(=O)C1CCC(CNS(=O)(=O)c2cccc3cccnc23)CC1` (stereo not given) was 2.08% (inactive).
`CC(C)OC(=O)CSc1nnnn1-c1ccc2c(c1)OCCO2`: the differential viability (reversal) was 6.42% (inactive).
On the same count and under the same terms, the value for `Cc1ccc(OCC(=O)N2CCN(C(=O)CCC3CCCC3)CC2)cc1` was -13.4% (inactive).
Turning to `CC1(C)CC(=O)C(C=Nc2ccncc2)=C(O)C1`, the differential viability (reversal) is 7.13% (inactive).
Regarding `CCCCN(CC)S(=O)(=O)N1CCC(C(=O)NCc2ccc(F)cc2)CC1`, the differential viability (reversal) is 0.67% (inactive).
For the compound `CCOC(=O)C1(C(=O)OCC)C(c2ccccc2)CC(O)N1C(C)=O` (stereo not given), the differential viability (reversal) is 6.16% (inactive).
With `CCOc1ccccc1N(C(=O)c1ccco1)C(C(=O)NC1CCCC1)c1cccnc1` (stereo not given), the differential viability (reversal) was -6.1% (inactive).
As for `Cc1ccc(CNC(=O)C2CC(=O)OC23CCCC3)c(C)c1` (stereo not given), the differential viability (reversal) was 12.3% (inactive).
With `Cc1ccc(-c2nnc(-c3ccc(Br)cc3)o2)o1`, the differential viability (reversal) is 1.58% (inactive).
Same read-out and setting: in the case of `COC(=O)CSc1nc2sc3c(c2c(=O)n1C1CCCCC1)CCN(C)C3` it was 2.91% (inactive); in that of `CCOC(=O)Cc1csc(NC(=O)CSc2nnc(C(C)C)n2CC)n1`, 1.63% (inactive); in that of `CCOC(=O)Cn1nnnc1CN(Cc1ccc(OC)cc1)Cc1cc2cc(C)cc(C)c2[nH]c1=O`, 15.2% (inactive).
On to `CC(=O)CCc1ccc(OCCCCn2cncn2)cc1`, for which the differential viability (reversal) is 3.28% (inactive).
On the same count and under the same terms, the value for `COc1ccc(CC(=O)OCn2nnc3ccccc3c2=O)cc1` was -3.25% (inactive).
As for `CC(=O)Nc1sc2c(c1C#N)CCCCC2`, the differential viability (reversal) was 5.43% (inactive).
For the compound `Cc1ccccc1-c1nc(CS(=O)(=O)CC(=O)N(C)C2CCCCC2)c(C)o1`, the differential viability (reversal) was 0.46% (inactive).
In the case of `COCCn1c(CN(Cc2ccccc2)Cc2ccccc2)nc2c1c(=O)n(C)c(=O)n2C`, the differential viability (reversal) is -11.8% (inactive).
As for `Cn1c(SCc2ccccc2)nnc1C1CCCNC1` (stereo not given), the differential viability (reversal) is -4.07% (inactive).
On to `COc1cccc(N(C(=O)c2ccco2)C(C(=O)NC2CCCC2)c2ccc(N(C)C)cc2)c1` (stereo not given), for which the differential viability (reversal) is 14.6% (inactive).
For the compound `O=C(CCSc1ccccc1)Nc1ccc(S(=O)(=O)N2CCOCC2)cc1`, the differential viability (reversal) is 12.5% (inactive).
On to `Cc1cc(Nc2ccccc2F)n2ncnc2n1`, for which the differential viability (reversal) is 8.83% (inactive).
Take `CCOP(=O)(c1ccc(N(C)C)cc1)C(O)c1c(Cl)cccc1Cl` (stereo not given): the differential viability (reversal) was 0.49% (inactive).
For `CCN1CCN(c2c(Cl)cccc2NC(=O)c2ccc3c(c2)OCCO3)CC1`, the differential viability (reversal) is 1.33% (inactive).
`CC1CN(c2nc3ccccc3nc2C(C#N)C(=O)OC2CCCCC2)CC(C)O1` (stereo not given): the differential viability (reversal) was 12.6% (inactive).
Regarding `CCOc1cc(NC(=O)c2ccccn2)c(OCC)cc1NC(=O)CC(C)C`, the differential viability (reversal) is -6.29% (inactive).
On to `C(#Cc1ccccc1)Cn1nnc2ccccc21`, for which the differential viability (reversal) is 7.46% (inactive).
In the case of `Cn1cccc1Cc1nnc(SCC(N)=O)n1-c1ccc(F)cc1`, the differential viability (reversal) was 12.2% (inactive).
Same read-out and setting: in the case of `Cn1c(=O)c2c(-c3ccncc3)c3c(nc2n(C)c1=O)-c1ccccc1C3=O` it was 2.95% (inactive); in that of `CCCCOC(=O)CSc1nc2c(cc1C#N)C(=O)CC(C)(C)C2`, -10.6% (inactive); in that of `COCCN(C(=O)CNC(=O)c1ccco1)C(C(=O)NC1CCCCC1)c1cccc(OC)c1` (stereo not given), 12.6% (inactive).
Same read-out and setting: the value for `CCCCCn1c2nc3ccccc3nc2c2c(=O)n(CC(C)C)cnc21` was -3.98% (inactive); that for `CCOC(=O)c1sc2nc(SCC#N)n(CCCN3CCCC3=O)c(=O)c2c1C` was -8.2% (inactive); that for `COc1ccc(N2C(=O)C3C4C=CC(C4)C3C2=O)nn1` (stereo not given) was 17.4% (inactive).
In the case of `Clc1cccc(-c2nn3c(Cn4cnc5ccccc54)nnc3s2)c1`, the differential viability (reversal) was -1.69% (inactive).
Same read-out and setting: the value for `O=C(O)C1CCCN1c1ncnc2c1oc1ccccc12` (stereo not given) was -7.12% (inactive); that for `O=C(NCCSCc1ccco1)Nc1cccc(Cl)c1` was 2.05% (inactive).
Turning to `CCSc1nc2c(c(=O)n(C)c(=O)n2C)n1Cc1ccc(Cl)cc1`, the differential viability (reversal) was -4.85% (inactive).
